Screening results deposited in PubChem BioAssay by National Center for Advancing Translational Sciences (NCATS).
NS1 function inh = qHTS Assay for Inhibitors of Influenza NS1 Protein Function; Potency, µM (highest dose often 46.1 µM); 270,000 tested, 0.4% active; AID 2326, 2010; calls by dose curve; also: actives are rising curves; nearly all actives have a fitted effect of over 50% in size
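In this qHTS, NS1 from influenza A is expressed in budding yeast, where it slows growth. Cells are switched from glucose to 2% galactose medium (pH 6.0, -URA), treated with compound, and growth recovery is read at OD600.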
FBPA Giardia inh = qHTS Assay for Inhibitors of Fructose-1,6-bisphosphate Aldolase from Giardia Lamblia | A8B2U2 | purified Giardia FBPA | Potency, µM (series often up to 59.6 µM), hits mostly inhibitors | 290,000 tested, 0.71% active | AID 2451, 2010; also: nearly all actives have a fitted effect of over 55% in size
Target sequence (A8B2U2 whole entry, looked up): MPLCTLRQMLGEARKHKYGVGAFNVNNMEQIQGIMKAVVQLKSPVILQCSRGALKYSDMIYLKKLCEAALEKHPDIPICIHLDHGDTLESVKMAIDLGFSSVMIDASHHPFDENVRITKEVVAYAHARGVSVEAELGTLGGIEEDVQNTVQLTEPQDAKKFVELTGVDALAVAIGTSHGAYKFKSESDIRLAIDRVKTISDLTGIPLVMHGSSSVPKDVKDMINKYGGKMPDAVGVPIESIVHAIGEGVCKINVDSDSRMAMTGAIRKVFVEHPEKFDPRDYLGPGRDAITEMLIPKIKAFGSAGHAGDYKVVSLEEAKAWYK
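Giardia FBPA (40 nM reagent) was preincubated 10 min at RT with compound (up to 57.5 uM final), then substrate plus GAPDH/TPI/NAD/arsenate coupling system with diaphorase/resazurin was added; resorufin fluorescence (525/598 nm) was read after 20 min.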
Pf growth 48h = Primary qHTS for delayed death inhibitors of the malarial parasite plastid, 48 hour incubation | P. falciparum luciferase growth in erythrocytes, 48 h | Potency, µM (titrated, usually from 28.7 µM), usual class: inhibitors | 310,000 tested, 5.9% active
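Firefly luciferase activity from engineered P. falciparum reports growth; inhibitors lower the luminescent signal. Cultures contained 2% hematocrit erythrocytes at 0.1% final parasitemia.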
Shiga toxin inh = A qHTS for Small Molecule Inhibitors of Shiga Toxin; Vero cells, Shiga toxin protein synthesis inhibition reporter; inhibition, % at 38.7 µM; 290,000 tested, 9.2% active; AID 2315, 2010; in the data active = inhibition mostly above about 28%, no sharp cut-off; inactive = mostly below about 43%
Cycloheximide cs = Cycloheximide Counterscreen for Small Molecule Inhibitors of Shiga Toxin | cell reporter, cycloheximide protein synthesis inhibition counterscreen | max response, % | 300,000 tested, 12% active; in the data active = max response mostly above about 13%, no sharp cut-off; inactive = mostly below about 14%; also: read at 38.3 µM for the half of the compounds with a filed dose
Pf growth 96h = Primary qHTS for delayed death inhibitors of the malarial parasite plastid, 96 hour incubation; P. falciparum luciferase reporter growth, 96 h; Potency, µM (doses to about 28.7 µM), most hits filed as inhibitors; 320,000 tested, 6.9% active; AID 504834, 2011
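Readout is luminescence from an integrated firefly luciferase in P. falciparum. Red cells, 2% hematocrit and 0.05% parasitemia final, were cultured with compound through two parasite generations (96 hours) at 37 C, 5% CO2.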
Large screens that a line does not name were inactive; ! = a repeat was not active. Sampled rows, rich in hits. Any-hit rate of the full collection: about 21%. Unless noted, calls follow the shape of the dose curve; as a rule, active = well fitted curve in the direction sought with a large enough effect; inconclusive = small, poorly fitted or top-dose-only effect, or another doubt; inactive = no such curve, though single readings can be large; an effect the other way counts as inactive or inconclusive.

c1cn2cc(CSC3CCCCC3)nc2s1	Shiga toxin inh 95, Cycloheximide cs 42 (no result: Pf growth 96h)
O=C1CS(=O)(=O)c2ccccc2N1	none
CC(C)=NOCc1ccc(-c2cc(-c3ccccc3)no2)cc1	none (no result: NS1 function inh, Pf growth 48h, Shiga toxin inh, Cycloheximide cs, Pf growth 96h)
CCCn1c2ccccc2c2nc3ccccc3nc21	Pf growth 48h inconclusive, Cycloheximide cs 19 (no result: Pf growth 96h)
N#CC(C(=O)c1ccccc1)=C1SCCS1	Shiga toxin inh 58, Cycloheximide cs 35
CC/C(=N\Nc1nncc2ccccc12)c1ccc(F)cc1	Shiga toxin inh 71, Cycloheximide cs 47
CN1C(=O)C(=Cc2ccc(OCC(=O)Nc3ccccc3)cc2)C(=O)N(C)C1=O	Shiga toxin inh 75, Cycloheximide cs 50 (no result: FBPA Giardia inh)
O=C(Cc1ccccc1)NCCSC1CCCCC1	Shiga toxin inh 58, Cycloheximide cs 31
COc1ccc(CC(=O)Nc2ccccc2NC(=O)Cc2ccc(OC)cc2)cc1	Pf growth 48h 6.6µM
CC(=O)N(CCP(=O)(c1ccccc1)c1ccccc1)Cc1ccco1	Pf growth 96h 9.3µM
CCOc1ccc(S(=O)(=O)N2CCC(C(=O)NCc3ccccn3)CC2)cc1C	none
CCCCCOc1ccc(C(=O)CCC(=O)N2CCCC2)cc1	Pf growth 48h inconclusive, Shiga toxin inh 51, Cycloheximide cs 22, Pf growth 96h inconclusive
Cc1csc(Sc2nc3c(c(=O)[nH]c(=O)n3C)n2Cc2ccccc2Cl)n1	NS1 function inh inconclusive
O=C(CSc1ccc(-c2ccncc2)nn1)c1ccc(Cl)cc1	none (no result: NS1 function inh)
C/C(=N\NC(=O)C(N)=O)c1ccc(NC(=O)c2cccs2)cc1	Shiga toxin inh 69, Cycloheximide cs 33
C[C@H]1CO1	none (no result: NS1 function inh, Pf growth 48h, Pf growth 96h)
CCc1ccc2c(c1)[C@H]1OCC[C@H]1[C@@H](c1cccs1)N2	Shiga toxin inh 42.2, Cycloheximide cs 26.4
Cc1cc2cc(CNC(=O)Nc3ccccc3)ccc2[nH]1	Shiga toxin inh 95, Cycloheximide cs 28 (no result: NS1 function inh)
COc1ccccc1NC(=O)CCNS(=O)(=O)c1ccc2c(c1)CCN2C(C)=O	Pf growth 96h inconclusive
O=C(NC1CCCCC1)N(Cc1cc2cc3c(cc2[nH]c1=O)OCCO3)C1CCCCC1	Pf growth 96h 5.9µM (no result: Pf growth 48h)
COc1ccc(CCC(=O)Nc2ccccc2C(F)(F)F)cc1	none
CCCc1ccc2c(N)c(C#N)sc2n1	none
O=c1oc2cc(O)ccc2cc1-c1ccccc1	Shiga toxin inh 53.7, Cycloheximide cs 38.1
Cn1c(-c2ccc(F)cc2)cnc1NCc1ccc(F)cc1	Pf growth 48h inconclusive, Pf growth 96h inconclusive (no result: FBPA Giardia inh)
CC(C)N1CCN(Cc2ccccc2-c2ccco2)CC1CCO (stereo not given)	Pf growth 96h inconclusive
CCCCCCC(O)C/C=C/CCCCCCCC(=O)O (stereo not given)	none (no result: NS1 function inh, FBPA Giardia inh, Shiga toxin inh, Cycloheximide cs)
CCC1(c2ccc(Cl)cc2)NC(=S)N(c2ccc(C)c(C)c2)N1 (stereo not given)	none
CC1CCN(CCCNC(=O)CCNC(=O)Cn2cnc3ccccc3c2=O)CC1	none
CC(=O)N/C(=C\c1ccc(C)o1)C(=O)NCc1ccccc1	Pf growth 96h inconclusive
COc1cccc(C2C(C#N)=C(N)SC(c3ccccc3)C2[N+](=O)[O-])c1 (stereo not given)	NS1 function inh inconclusive, Pf growth 48h 10µM
Cn1cnc(S(=O)(=O)Nc2cc(-c3ccc(Cl)cc3)nn2C)c1	none
CC(=O)Nc1ccc(C(=O)N/N=C(\C)CC(=O)Nc2ccc(OCc3ccccc3)cc2)cc1	Cycloheximide cs 18.5
O=C(OCc1ccccc1)N1CCc2ccccc21	Shiga toxin inh 82.2, Cycloheximide cs 43.3, Pf growth 96h inconclusive
CC[n+]1c(/C=C/C=C/N(C(C)=O)c2ccccc2)sc2ccccc21	NS1 function inh inconclusive, Pf growth 48h 4.7µM, Pf growth 96h 9.3µM
Cc1ccc2c(c1)N=C(c1ccc(F)cc1)CO2	Shiga toxin inh 111, Cycloheximide cs 41
Cc1cc(C)c(-c2cc(C(F)(F)F)no2)c(=O)[nH]1	Pf growth 96h 12µM
COc1ccc(N2CCN(Cc3cc4c(cc3Br)OCCO4)CC2)cc1	Pf growth 96h inconclusive
O=C(C1CCN(S(=O)(=O)c2ccccc2)CC1)N1CCc2ccccc21	Pf growth 96h inconclusive (no result: FBPA Giardia inh)
Cc1cc(N2C(=O)C(O)=C(C(=O)c3ccco3)C2c2ccccc2F)no1 (stereo not given)	Pf growth 96h inconclusive (no result: FBPA Giardia inh)
CC(=O)Nc1cccc(NC(=O)COc2ccc3c(c2)OCO3)c1	Shiga toxin inh 59.8, Cycloheximide cs 27.5
O=C(O)c1ccccc1C(=O)NC1CCCc2ccccc21 (stereo not given)	none
C/C(=N\NC(=O)c1n[nH]c2c1CCC2)c1ccco1	Cycloheximide cs 26
N#Cc1nc(COc2ccccc2Cl)oc1NCc1ccc(F)cc1	none
Cc1nc(NC(=O)CSc2nnc(-c3ccccc3)c(-c3ccccc3)n2)c(Cl)cc1Cl	Pf growth 96h inconclusive
Cc1cccc(NC2=CC(=O)OC(C)C2)c1 (stereo not given)	none (no result: Pf growth 96h)
COc1ccc(Nc2nc(N)nc(CSc3nccn3C)n2)cc1	Shiga toxin inh 73, Cycloheximide cs 36
CCOc1ccc(OCCCC(=O)NC2=NCCS2)cc1	none (no result: Pf growth 96h)
COc1ccc(NC(=O)c2noc(C(C)C)c2[N+](=O)[O-])cc1	Pf growth 48h inconclusive, Shiga toxin inh 50, Cycloheximide cs 37 (no result: NS1 function inh)
